In PubChem BioAssay AID1053127 (Broad Institute, 2014) one finds outcome data, which are given here for 29 molecules.

Potency and affinity values are given separately. Activity calls are given as the source filed them.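 How the source made its calls: active means compounds whose fitted curve of lowered CTGF expression reaches half effect within a set concentration limit; inconclusive means flat moderate drop in CTGF, or unreliable curve fit; inactive means the rest.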

The nature of this assay: YAP1 overexpression rescue of CTGF inhibition – DLD1 cells, RT-qPCR, cherry-pick, mechanism study for YAP1 pathway inhibitor project, dose response (AID 1053127). As to conditions: DLD1 YAP1-overexpressing, CTGF mRNA qPCR, 24 h; series mostly up to 26 µM. (In general: Quantitative PCR measures a nucleic acid by following its amplification.)
As to `Cc1ccc(S(=O)(=O)Nc2ccc3c(c2)CC(=O)N([C@H](C)CO)C[C@@H](C)[C@@H](CN(C)S(=O)(=O)c2ccccc2)O3)cc1`, the outcome was inactive.
For `C[C@@H]1CN([C@H](C)CO)C(=O)c2c(c3ccccc3n2C)-c2ccccc2CO[C@@H]1CN(C)Cc1cccc(C(F)(F)F)c1`, the result was inactive.
As to `COCC(=O)N1CC(=O)N2[C@H](CO)[C@@H](c3ccc(C#CC4CC4)cc3)[C@H]2C1`, the call was inactive.
For `O=C(c1cccc(F)c1)N1CCCCN2[C@H](CO)[C@H](c3ccc(C#CC4(O)CCCC4)cc3)[C@@H]2C1`, the molecule was classed as inactive.
In the case of `O=C(Nc1ccc2c(c1)[C@H]1C[C@@H](CC(=O)N3CCc4ccccc4C3)O[C@@H](CO)[C@H]1O2)c1ccc2c(c1)OCO2` it was “inactive”.
As to `C[C@H](CO)N1C[C@H](C)[C@@H](CN(C)S(=O)(=O)c2ccc([N+](=O)[O-])cc2)OCc2ccccc2-c2c(n(C)c3ccccc23)C1=O`, the result was inactive.
Turning to `C[C@H](O)C#Cc1ccc([C@H]2[C@@H](CO)N3CCCCN(C(=O)c4ccc5c(c4)OCO5)C[C@@H]23)cc1`, the result was inactive.
`O=C(Nc1ccc2c(c1)[C@H]1C[C@@H](CC(=O)N3CCc4ccccc4C3)O[C@H](CO)[C@H]1O2)c1ccc2c(c1)OCO2`: the result was inactive.
Take `CCCNC(=O)N1[C@H](C#N)[C@@H](c2ccc(C#Cc3cccc(F)c3)cc2)[C@@H]1CO`: the call was inactive.
Consider `C[C@@H]1CC=CC[C@@H](c2cccc(Cl)c2)NC(=O)[C@H](Cc2ccccc2)N(C)C(=O)c2ccccc2O1` (mixture of isomers), for which the molecule was called inactive.
On to `O=S(=O)(Cc1ccccc1)N1CC2(C1)[C@H](c1ccccc1)[C@H](CO)N2CC1CCCC1`, for which the result was inactive.
Take `C[C@@H]1CN([C@H](C)CO)C(=O)CCCn2nncc2CO[C@@H]1CN(C)Cc1cccc(C(F)(F)F)c1`: the outcome was inactive.
For `C[C@@H]1CN([C@@H](C)CO)C(=O)c2cc(C#Cc3ccccc3)cnc2O[C@@H]1CN(C)C(=O)c1ccccc1`, the molecule was classed as inactive.
As for `CC(C)(C)[S@](=O)N1Cc2cc(C(=O)NCCc3ccncc3)nc(-c3cccc(-c4cccc(C#N)c4)c3)c2[C@@H]1CCO`, the call was inactive.
In the case of `COc1ccc(S(=O)(=O)Nc2ccc3c(c2)C(=O)N([C@@H](C)CO)C[C@H](C)[C@@H](CN(C)S(=O)(=O)c2ccc(Cl)cc2)OCCCC[C@@H](C)O3)cc1`, the outcome was inactive.
With `O=C(Nc1ccccc1)[C@@H]1[C@@H](CO)[C@@H]2Cn3c(cccc3=O)[C@H]1N2C(=O)c1ccc(F)cc1`, the result was inactive.
As to `C/C=C/c1cccc(-c2nc(C(=O)Nc3nccs3)cc3c2[C@@H](CCO)N(C(=O)NC(C)C)C3)c1`, the molecule was classed as inactive.
Next, `CC(C)(C)S(=O)N1Cc2cc(C(=O)NCc3ccc4c(c3)OCO4)nc(-c3cccc(-c4cccc(F)c4)c3)c2[C@@H]1CCO` (some centres undefined): “inactive”; `CN1CCN(C(=O)C[C@@H]2CC[C@H]3[C@@H](COc4ccc(NC(=O)C5CCOCC5)cc4C(=O)N3C)O2)CC1`: “inactive”.
On to `CC(C)NC(=O)N[C@@H]1CC[C@H](CC(=O)NCCCN(C)C)O[C@@H]1CO`, for which the call was inactive.
Next, `C[C@@H]1CN([C@@H](C)CO)C(=O)Cc2cc(NC(=O)C3CCCCC3)ccc2O[C@@H]1CN(C)Cc1ccc(Cl)c(Cl)c1`: “inactive”; `CC(C)(C)[S@](=O)N1Cc2cc(C(=O)NCc3ccccn3)nc(-c3cccc(-c4ccccc4F)c3)c2[C@@H]1CCO`: “inactive”.
In the case of `C[C@H]1CN([C@@H](C)CO)C(=O)c2cc(C#Cc3ccccc3)cnc2O[C@H]1CN(C)C(=O)c1ccccc1` it was “inactive”; in that of `COc1ccccc1C#Cc1ccc([C@H]2[C@H](CO)N3CCCCN(C(=O)C4CCC4)C[C@@H]23)cc1`, “inactive”.
In the case of `N#Cc1cccc(-c2ccc3c(c2)[C@@H]2[C@@H](CCN2S(=O)(=O)c2ccc(F)cc2)[C@H](CO)N3)c1`, the call was inactive.
On to `COc1ccccc1NC(=O)N1CCCCN2[C@@H](CO)[C@H](c3ccc(-c4cccc(C#N)c4)cc3)[C@@H]2C1`, for which the outcome was inactive.
Regarding `Cc1ccc(S(=O)(=O)N2CC[C@@H]3[C@H]2c2cc(-c4cccc(C(=O)N(C)C)c4)ccc2N[C@@H]3CO)cc1`, the call was inactive.
On to `COc1cccc(C#Cc2ccc3c(c2)O[C@@H](CN(C)C(=O)CN2CCOCC2)[C@@H](C)CN([C@@H](C)CO)S3(=O)=O)c1`, for which the molecule was classed as inactive.
In the case of `COc1ccc2c3c(n(C)c2c1)[C@H](CO)N(S(C)(=O)=O)CC31CCN(C(=O)Nc2cccc(F)c2)CC1` it was “inactive”.
